# Data reported in PubChem BioAssay AID1476 (National Center for Advancing Translational Sciences (NCATS), 2009).
# The whole screen tested about 200,000 compounds, of which about 4,500 (2.2%) were called active. Roughly 12% stayed inconclusive and do not appear here. The sample holds actives, similar compounds and a random draw of the others, so the mix is not that of the screen. Calls come from the whole dose curve; as a rule, active = well fitted inhibition curve with a large enough effect; inconclusive = small, poorly fitted or top-dose-only effect, or effect the other way; inactive = flat fitted curve, though single readings scatter.
# Biological target: Cruzipain (Trypanosoma cruzi) (UniProt P25779)
# Test: qHTS Assay for Promiscuous and Specific Inhibitors of Cruzain (without detergent); note: nearly all actives have a fitted effect of over 40% in size;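 for max response, negative = inhibition: plate controls were enzyme without inhibitor for no effect and buffer without enzyme for full effect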
# Conditions: purified cruzain, Z-FR-AMC fluorescence, no detergent
# How it was run: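 Detergent-free condition (0.00005% Triton X-100) in acetate buffer pH 5.5 with DTT. 1.5 nM enzyme and compound were pre-mixed 15 min, then 2 uM Z-FR-AMC substrate added; reaction progress from fluorescence change between first and third reads (60 s).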
# Potency is the fitted concentration of half-maximal effect.
# Sequence of Cruzipain (Trypanosoma cruzi) (P25779 123-467 limits assumed): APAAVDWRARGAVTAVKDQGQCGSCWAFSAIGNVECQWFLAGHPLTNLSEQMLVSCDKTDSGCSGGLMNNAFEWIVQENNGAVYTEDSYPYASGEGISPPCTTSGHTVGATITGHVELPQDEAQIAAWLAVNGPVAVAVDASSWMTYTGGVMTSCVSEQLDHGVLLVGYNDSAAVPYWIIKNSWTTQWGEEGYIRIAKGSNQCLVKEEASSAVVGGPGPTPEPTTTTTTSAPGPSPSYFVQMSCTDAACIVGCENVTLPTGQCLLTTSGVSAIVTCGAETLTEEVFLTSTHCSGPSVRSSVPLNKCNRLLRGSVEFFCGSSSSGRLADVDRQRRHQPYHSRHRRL
Structure (SMILES),"max response, negative = inhibition",Potency
CCN(CC)C(=O)CSc1nc2ccccc2o1,,3.16 µM (active)
Cc1ccc(-n2c(SCC(=O)Nc3cccc(F)c3)nc3c(oc4ccccc43)c2=O)cc1C,,12.6 µM (active)
O=C(CCS(=O)(=O)c1ccccc1)N(Cc1cccnc1)c1nc2c(F)cccc2s1,15.4% (inactive),
Cc1cc(C(=O)OCC(=O)N2c3ccccc3NC(=O)C2(C)C)c(C)n1-c1ccccc1,-5.2% (inactive),
COc1ccccc1CNC(=O)NCc1noc2ccc(C)cc12,-3.84% (inactive),
CCOC(=O)c1c(NC(=S)NC(=O)c2ccco2)sc2c1CCCC2,,12.6 µM (active)
COC(=O)c1cccc(Cn2nnc3sc4c(c3c2=O)CCC(C(C)(C)C)C4)c1 (stereo not drawn),2.87% (inactive),
Cc1ccc(OCC(=O)OCc2cc(=O)n3nc(C4CC4)sc3n2)cc1C,-7.58% (inactive),
COc1ccccc1NC(=O)CSC1=Nc2ccccc2C2=NC(CC(=O)NCc3cccs3)C(=O)N12 (stereo not drawn),-5.88% (inactive),
COc1ccccc1-c1cc(C(=O)N2CCCCC2)no1,-9.93% (inactive),
CCc1ccccc1OCCSc1nc(-c2cccs2)nc2cc(=O)[nH]n12,,3.16 µM (active)
CCOC(=O)c1c(NC(=O)/C=C/c2ccc(OC)cc2)sc2c1CCC(C)C2 (stereo not drawn),-18.7% (inactive),
CCOc1cccc(C(=O)Nc2nnc(S(=O)(=O)N(C)c3ccc(C)cc3)s2)c1,-15.4% (inactive),
NC(=O)c1c(NC(=O)CSc2nnc(-c3ccco3)n2N)sc2c1CCCC2,-17% (inactive),
CC(=O)c1cccc(NC(=O)c2nc(-c3ccccc3)n(-c3cccc(C)c3)n2)c1,-26.5% (inactive),
N#CC1=C(SCc2ccccc2)NC(=O)C(C#N)C12CCCC2 (stereo not drawn),-1.74% (inactive),
O=C(Nc1nc(-c2ccc3c(c2)OCO3)cs1)c1ccncc1,-29.2% (inactive),
O=S(=O)(c1ccccc1)c1nc(-c2ccc(Cl)cc2Cl)oc1N1CCCCC1,-16.2% (inactive),
Cc1ccc(NC(=O)COc2ccc(-n3ccnc3)cc2)cc1Cl,3.27% (inactive),
Cc1ccc(S(=O)(=O)N2CCC(Oc3ccc(-n4cnnn4)cc3)CC2)cc1,8.75% (inactive),
COCCNC(=O)CSc1c(C)cnc2c1c(=O)n(C)c(=O)n2C,7.18% (inactive),
O=C(Nc1c2c(nc3ccccc13)CCCC2)c1ccccc1Br,6.61% (inactive),
CC(=O)Oc1ccc(C)cc1N1C(=O)c2ccc(C(=O)O)cc2C1=O,-6.79% (inactive),
CNC(=O)/C(=C\C=C\c1ccccc1)NC(=O)c1ccc([N+](=O)[O-])cc1,1.75% (inactive),
O=C(NCCN1CCOCC1)[C@H](Cc1ccccc1)N1C(=O)c2ccccc2C1=O,-6.89% (inactive),
Cc1ccc(CCNC(=O)c2ccc(CNS(=O)(=O)c3ccc(C)cc3)cc2)cc1,-23% (inactive),
Cc1cc(C)cc(NC(=O)Cn2c(=O)c3ccccc3n3nncc23)c1,4.51% (inactive),

Structure (SMILES),"max response, negative = inhibition",Potency
O=C(NCc1ccc2c(c1)CCN2C(=O)c1ccccc1)Nc1cc(F)ccc1F,-19.6% (inactive),
O=C(CC1(O)C(=O)N(CN2CCOCC2)c2ccccc21)c1ccccc1 (stereo not drawn),2.42% (inactive),
Cc1ccc(Cn2c(=O)n(CCCC(=O)NCc3ccccc3Cl)c(=O)c3ccccc32)cc1,3.97% (inactive),
CSc1ccc(CCNC(=O)C2CCN(c3nnc(-n4cccc4)s3)CC2)cc1,,31.6 µM (active)
CCNC(=S)N(CCc1c(C)[nH]c2ccc(C)cc12)Cc1ccco1,-13.2% (inactive),
Cn1cc(/C=C/c2nc3ccccc3c(=O)n2-c2ccccc2)c2ccccc21,10.3% (inactive),
Cc1ccc(F)cc1S(=O)(=O)N1CCC(c2nc3ccccc3s2)CC1,-6.75% (inactive),
CC(=O)CCC(=O)c1ccc2ccccc2c1,1.86% (inactive),
Cc1nc2ccccc2cc1C(=O)N/N=C/c1ccc([N+](=O)[O-])cc1,-1.64% (inactive),
COC(=O)c1c(-c2cccs2)csc1NC(=O)CSc1ncnc2sc(C)c(C)c12,,6.31 µM (active)
COC(=O)c1cc(NC(=O)c2sc3ccccc3c2Cl)cc(C(=O)OC)c1,-7.2% (inactive),
Cc1cccc(N2CCN(C(=O)Cn3ncc4c5ccccc5n(C)c4c3=O)CC2C)c1 (stereo not drawn),2.09% (inactive),
O=C(CSc1nc2ccccc2nc1Cc1ccccc1)N1CCCCC1,-0.222% (inactive),
COc1ccc([N+](=O)[O-])cc1NC(=O)CCc1ccccc1,-3.31% (inactive),
Cc1ccc(/C=N/NC(=O)C2=NNC(c3ccccc3)(c3ccccc3)C2)c(O)c1,,20 µM (active)
CCc1ccc(NC(=O)CCCc2nnc3n(CCCOC)c(=O)c4sccc4n23)cc1,1.39% (inactive),
COc1cccc(-n2c(=O)c3c(C)c(C(=O)N(C)C)sc3n(Cc3cccc(C)c3)c2=O)c1,-4.38% (inactive),
COc1cc2c(cc1OC)C(Nc1ccc(S(N)(=O)=O)cc1)=NC(C)(C)C2,5.29% (inactive),
CCCc1cc(=O)[nH]c(SCC(=O)OCc2ccccc2)n1,-0.512% (inactive),
O=C1N(Cc2ccc3c(c2)OCO3)c2ccccc2C1(O)c1c[nH]c2ccccc12 (stereo not drawn),,15.8 µM (active)
Cc1cccc(NC(=O)c2sc(-c3ccccc3)nc2-c2ccc([N+](=O)[O-])cc2)c1,,20 µM (active)
c1cncc(-c2nc(N3CCNCC3)c3ccccc3n2)c1,0.953% (inactive),
COc1ccc2ncc3c(-c4ccc(C)c(C)c4)nn(CC(=O)NC4CCCC4)c3c2c1,1.87% (inactive),
COc1ccccc1NC(=O)CCC(=O)N1CC(C)Oc2ccc(C)cc21 (stereo not drawn),-1.12% (inactive),
CCN(CC)S(=O)(=O)c1ccc2c(c1)c(=O)c(C(=O)N1CCN(c3cccc(Cl)c3)CC1)cn2C,15.1% (inactive),
COc1cccc(Cn2c(SCc3ccc(C(=O)N4CCC(C)CC4)cc3)nc3ccncc32)c1,6.55% (inactive),
